High-throughput results (PubChem)
Most compounds without a hit are left out; they make up all but 6.9% or so of the library.
KB-3-1 cytotox = kills parental KB-3-1 adenocarcinoma cells. actives 1.4% (n = 400,000). Potency, µM (series often up to 46.1 µM), hits mostly cytotoxic. AID 1347075. KB-3-1 viability, CellTiter-Glo ATP luminescence, 72 h; note: nearly all actives have a fitted effect of over 60% in size
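Cells are dispensed, compounds pinned in, plates held at 37 °C for 72 h, then CellTiter-Glo is added and luminescence read after 10 minutes. Cell line: parental KB-3-1 in phenol-red-free DMEM, 10% FBS.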
SW480 rerep = DNA re-replication induction in SW480 cells; actives 1.8% (n = 340,000); Potency, µM (highest dose often 46.1 µM), most hits filed as activators; SW480 DNA re-replication, Hoechst DNA content imaging, 48 h; AID 624297; note: nearly all actives have a fitted effect of over 55% in size
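Compounds, transferred as 23 nL by pin tool, were incubated with cells for 48 hr; DNA content per nucleus was then quantified by Hoechst staining and fluorescence plate imaging.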
KB-V1 cytotox = kills drug-selected multidrug resistant KB-V1 cells; KB-V1 MDR cells viability, CellTiter-Glo, 72 h; Potency, µM (top dose mostly 46.1 µM), hits mostly cytotoxic; actives 3.4% (n = 400,000); note: nearly all actives have a fitted effect of over 60% in size
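KB-V1 MDR subline cells in DMEM (phenol-red free, 10% FBS) exposed to compounds in qHTS concentration series for 72 h at 37 degrees C. Viability read by CellTiter-Glo luminescence; concentration-effect curves fitted after normalization and correction.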
MCF10A rereplic = DNA re-replication induction in MCF 10a cells | MCF 10A DNA re-replication, Hoechst nuclear intensity, 48 h | Potency, µM (highest dose often 46.1 µM), most hits filed as activators | actives 2.9% (n = 350,000); note: nearly all actives have a fitted effect of over 50% in size
ASM inhibitor = blocks human secretory acid sphingomyelinase; P17405; placental ASM, HMU-PC fluorogenic substrate, 60 min; Potency, µM (titrated, usually from 57.5 µM), most hits filed as inhibitors; actives 0.006% (n = 340,000)
Target sequence (P17405 47-631 limits assumed): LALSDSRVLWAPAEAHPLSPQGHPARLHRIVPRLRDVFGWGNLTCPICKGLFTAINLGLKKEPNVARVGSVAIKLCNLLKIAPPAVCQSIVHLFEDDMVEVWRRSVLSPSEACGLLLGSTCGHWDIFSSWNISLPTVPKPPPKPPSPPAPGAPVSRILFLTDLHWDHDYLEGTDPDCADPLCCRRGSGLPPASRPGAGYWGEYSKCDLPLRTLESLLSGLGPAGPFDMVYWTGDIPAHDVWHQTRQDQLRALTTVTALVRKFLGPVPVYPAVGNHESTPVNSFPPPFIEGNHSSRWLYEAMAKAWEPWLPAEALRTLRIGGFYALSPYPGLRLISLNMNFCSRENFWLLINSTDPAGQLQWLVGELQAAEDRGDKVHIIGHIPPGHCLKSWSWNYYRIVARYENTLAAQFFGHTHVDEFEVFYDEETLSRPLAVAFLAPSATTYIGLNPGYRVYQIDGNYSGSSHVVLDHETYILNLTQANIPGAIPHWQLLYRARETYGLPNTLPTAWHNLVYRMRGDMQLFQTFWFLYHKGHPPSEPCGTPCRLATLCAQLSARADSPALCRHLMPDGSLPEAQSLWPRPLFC
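Fluorescence read-out (Ex 386 nm, Em 447 nm) after stopping the reaction at pH 10. Enzyme: ASM from human placenta; substrate HMU-PC0, 9 uM final; 60 min, 37 °C. Compound preincubation 10 min, ambient temperature.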
Giardia killer = kills Giardia lamblia; AID 540267; activity change, % at 7.66 µM, hits read low; actives 0.15% (n = 340,000); Giardia lamblia trophozoite viability; in the data active = activity change below about -80%; inconclusive = between about -30% and that limit;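 note: parasites exposed to compound for two days anaerobically before the ATP read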
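Giardia trophozoites, 100 cells per well, were exposed to compounds for 48 hrs at 37 deg C under anaerobic conditions; viability was then read as ATP content by bioluminescence after 15-30 min at room temperature.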
A number is an active result; n = inactive; u = inconclusive; x = no result given. Unless noted, calls come from the whole dose curve; as a rule, active = well fitted curve in the direction sought with a large enough effect; inconclusive = small, poorly fitted or top-dose-only effect, or another doubt; inactive = no such curve, though single readings can be large; an effect the other way counts as inactive or inconclusive.

SMILES | KB-3-1 cytotox | SW480 rerep | KB-V1 cytotox | MCF10A rereplic | ASM inhibitor | Giardia killer
COc1cccc(NC2=Nc3cccc4cccc2c34)c1 | n | n | 13µM | n | n | n
COc1cc(OC)cc(C(=O)Nc2nc(CC(=O)NCc3ccccc3OC)cs2)c1 | n | n | 16µM | u | n | n
Cc1ccc(NC(=O)C2CCCN(S(=O)(=O)c3cccc4nsnc34)C2)c(C)c1 (configuration not stated) | n | x | n | x | x | x
CCN(C1CCCCC1)S(=O)(=O)c1ccc(S(=O)(=O)NCc2ccncc2)cc1 | n | n | 7.31µM | n | n | n
COc1cccc(-c2ccc(C#N)c(OC(=O)c3ccc(Cl)cc3)n2)c1 | n | n | n | n | n | n
Oc1ccc(/C=C/c2ccnc3ccccc23)cc1 | u | n | n | 20.6µM | n | n
c1ccc2sc(NC3=NCN(C4CCCCCC4)CN3)nc2c1 | u | n | 21µM | n | n | n
O=C(C1CCC(Cn2c(=S)[nH]c3ccccc3c2=O)CC1)N1CCOCC1 (configuration not stated) | u | n | 23µM | n | n | n
COc1ccccc1CNS(=O)(=O)c1cccs1 | n | n | u | n | n | n
CCCn1nc(C(=O)Nc2ccc3c(c2)OCO3)c2ccccc2c1=O | n | n | u | n | n | n
COc1ccc(C(=O)C(OC(=O)c2ccccc2)c2ccccc2)cc1 (configuration not stated) | n | n | 13µM | n | n | n
Cc1c(C(=O)O)cccc1-c1ccc(/C=N/n2cnnc2)o1 | n | n | n | n | n | n
Cn1c(CNC(=O)c2ccc3c(c2)OCO3)nnc1SCC(=O)Nc1ccccc1F | n | n | n | n | n | n
CCC(C)c1ccc(OCC(=O)Nc2cccc(-c3nc4ncccc4o3)c2)cc1 (configuration not stated) | n | x | n | x | x | x
O=C(Nc1ccccc1O)c1cc(S(=O)(=O)N2CCOCC2)ccc1Cl | u | n | u | n | n | n
CNC(=O)c1c(NC(=O)c2ccc(S(=O)(=O)N(C)c3ccccc3)cc2)sc2c1CCN(C(C)C)C2 | n | u | u | 15µM | n | n
O=C(O)c1sccc1S(=O)(=O)N1CCOCC1 | n | n | n | n | n | n
Cc1ccc(CNC(=O)C2CCCN2C(=O)Nc2ccc(C)cc2)cc1 (configuration not stated) | n | n | n | n | n | n
CC1(S(=O)(=O)O)CC(=O)c2ccccc2C1=O (configuration not stated) | u | 15µM | n | u | n | n
N#CC1=C(N)Oc2c(ccc3cccnc23)C1c1cccnc1 (configuration not stated) | u | 2.6µM | u | 8.2µM | n | n
Cc1cccc(C(=O)Nc2ccccc2C(=O)OCc2cc(=O)n3nc(C4CC4)sc3n2)c1 | n | x | n | x | x | x
O=C(Nc1ccc(Cl)cc1)Nc1cccc2nsnc12 | n | u | n | 18µM | n | n
CCOC(=O)c1cccc(NC(=O)c2cc(S(=O)(=O)N3CCCCCC3)cn2C)c1 | n | x | n | x | x | x
CC1=NN(c2nc(-c3ccccc3)cs2)C(=O)C1 | n | n | n | u | n | n
Cc1cccn2c(=O)c(/C=C(\C#N)C(=O)NC3CCS(=O)(=O)C3)c(Oc3ccc(F)cc3)nc12 (configuration not stated) | u | u | n | u | n | n
SMILES | KB-3-1 cytotox | SW480 rerep | KB-V1 cytotox | MCF10A rereplic | ASM inhibitor | Giardia killer
CCCN1CCN(C(=O)c2cc(COc3ccc4ncccc4c3)on2)CC1 | u | n | u | n | n | n
Cc1ccccc1CS(=O)(=O)c1nnc([C@H](Cc2ccccc2)NC(=O)OC(C)(C)C)o1 | n | u | u | u | n | n
O=C(Cn1ncc2c3ccccc3n(Cc3ccccc3F)c2c1=O)NCCCN1CCCC1=O | 6.5µM | n | u | n | n | n
CCOC(=O)/C=C/C(=O)OCC(=O)Nc1ccc(Cl)cn1 | n | n | n | 21µM | n | n
Cc1cc(=O)oc(C)c1C(=O)OC(C(=O)c1ccccc1)c1ccccc1 (configuration not stated) | n | n | 23.1µM | u | n | n
COc1ccc(C(=O)Nc2nc3n(n2)C(c2ccc(Cl)cc2)C=C(c2ccccc2)N3)cc1OC (configuration not stated) | n | x | n | x | x | x
